Assay results: PubChem BioAssay (Tox21)
Where “and” joins values, the source holds several entries; their conditions need not be identical. Equal values may be shown once. Records with an inconclusive call do not appear. Entries that show only a call come without a potency. A structure can be active in one record and inactive in another. Calls of active or inactive are those of the source. Unless noted, calls follow the shape of the dose curve; as a rule, active = well fitted curve in the direction sought with a large enough effect in the repeat runs; inconclusive = weak or mixed curves; inactive = no such curve, though single readings can be large; an effect the other way counts as inactive or inconclusive.

Legend:
[1] = qHTS assay to identify small molecule antagonists of the glucocorticoid receptor (GR) signaling pathway - cell viability counter screen (AID 720693); also: nearly all actives have a fitted effect of over 55% in size
[2] = qHTS assay for identifying genotoxic compounds that show differential cytotoxicity against isogenic chicken DT40 cell lines with known DNA damage response pathways - wild type cell line (AID 743012); also: nearly all actives have a fitted effect of over 60% in size; also: potency is read from the fitted curve at half-maximal effect
Method in brief: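 Endpoint: CellTiter-Glo luminescence, 30 min RT. Cells: wild type DT40, 300/well. Exposure: compounds in DMSO, 40 h, 37 C/5% CO2, after ~0.5 h pre-incubation.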

[3] = qHTS assay for identifying genotoxic compounds that show differential cytotoxicity against isogenic chicken DT40 cell lines with known DNA damage response pathways - Rev3 mutant cell line (AID 743014); also: nearly all actives have a fitted effect of over 55% in size; also: potency is read from the fitted curve at half-maximal effect
[4] = qHTS assay for identifying genotoxic compounds that show differential cytotoxicity against isogenic chicken DT40 cell lines with known DNA damage response pathways - Rad54/Ku70 mutant cell line (AID 743015); also: nearly all actives have a fitted effect of over 60% in size; also: potency is read from the fitted curve at half-maximal effect
[5] = qHTS assay to identify small molecule antagonists of the androgen receptor (AR) signaling pathway - cell viability counter screen (AID 743033; also: nearly all actives have a fitted effect of over 45% in size; also: potency is read from the fitted curve at half-maximal effect)
[6] = qHTS assay to identify small molecule antagonists of the androgen receptor (AR) signaling pathway using the MDA cell line - cell viability counter screen (AID 743041; also: nearly all actives have a fitted effect of over 45% in size; also: potency is read from the fitted curve at half-maximal effect)
Method in brief: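 Viability read by CellTiter-Fluor fluorescence in the same wells as the antagonist screen, added after 15.5 h of a 16 h, 37C exposure. Human breast carcinoma MDA-kb2 AR-luc cells, compounds co-dosed with agonist R1881.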

[7] = target: Androgen receptor (Homo sapiens) (UniProt P10275); assay: qHTS assay to identify small molecule antagonists of the androgen receptor (AR) signaling pathway (AID 743035; active = well fitted inhibition curve with a large enough effect in the signal ratio in the repeat runs, not every such curve was filed as active; the % refers to the signal ratio)
Chain of Androgen receptor (Homo sapiens) (P10275 whole entry, looked up): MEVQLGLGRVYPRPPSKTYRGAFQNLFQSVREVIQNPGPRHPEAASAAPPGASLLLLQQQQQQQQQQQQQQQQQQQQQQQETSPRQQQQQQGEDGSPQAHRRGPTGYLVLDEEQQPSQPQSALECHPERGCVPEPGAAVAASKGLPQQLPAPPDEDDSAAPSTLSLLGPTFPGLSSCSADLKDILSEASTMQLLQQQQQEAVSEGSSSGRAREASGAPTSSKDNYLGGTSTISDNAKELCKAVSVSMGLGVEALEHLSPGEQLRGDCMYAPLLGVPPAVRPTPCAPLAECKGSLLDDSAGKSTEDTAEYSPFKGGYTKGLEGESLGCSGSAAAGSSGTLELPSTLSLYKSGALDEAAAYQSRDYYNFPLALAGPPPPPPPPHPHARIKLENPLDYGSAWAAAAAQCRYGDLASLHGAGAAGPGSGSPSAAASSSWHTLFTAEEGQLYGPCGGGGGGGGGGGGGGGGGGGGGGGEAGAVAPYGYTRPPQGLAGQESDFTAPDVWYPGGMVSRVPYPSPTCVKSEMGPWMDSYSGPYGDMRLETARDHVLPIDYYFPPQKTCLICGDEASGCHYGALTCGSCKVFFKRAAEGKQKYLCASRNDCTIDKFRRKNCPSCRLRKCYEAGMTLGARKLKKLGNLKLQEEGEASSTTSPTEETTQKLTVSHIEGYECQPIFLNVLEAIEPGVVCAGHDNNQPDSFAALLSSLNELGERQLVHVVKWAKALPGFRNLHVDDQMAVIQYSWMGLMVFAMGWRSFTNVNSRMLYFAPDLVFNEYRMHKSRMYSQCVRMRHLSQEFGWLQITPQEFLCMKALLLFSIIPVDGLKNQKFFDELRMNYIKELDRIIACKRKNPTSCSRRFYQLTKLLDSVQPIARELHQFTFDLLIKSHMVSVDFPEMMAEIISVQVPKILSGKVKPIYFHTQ
Method in brief: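 R1881 agonist challenge of a HEK293 UAS-beta-lactamase AR reporter line in the presence of compound (16 h, 37C); signal taken as FRET fluorescence after 2 h with LiveBLAzer B/G substrate at room temperature.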

[8] = target: Androgen receptor (Homo sapiens) (UniProt P10275); assay: qHTS assay to identify small molecule agonists of the androgen receptor (AR) signaling pathway (AID 743036; active = well fitted activation curve with a large enough effect in the signal ratio in the repeat runs, with a control signal flat, not every such curve was filed as active; the % refers to the signal ratio)
Method in brief: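 Fluorescence from a beta-lactamase FRET substrate served as read-out in AR-UAS-bla GripTite HEK293 cells. Cells were treated with DMSO-dissolved compounds for 16 h at 37C, then with LiveBLAzer B/G substrate for 2 h at room temperature.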

[9] = target: Androgen receptor (Homo sapiens) (UniProt P10275); assay: qHTS assay to identify small molecule agonists of the androgen receptor (AR) signaling pathway using the MDA cell line (AID 743040; also: nearly all actives have a fitted effect of over 20% in size); conditions: MDA-kb2 AR-luc cells, MMTV luciferase, 16 h, stronger effect = higher value
Method in brief: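 Luciferase agonist assay: 16 h compound exposure at 37C without CO2 in MDA-kb2 AR-luc cells, whose MMTV promoter responds to both AR and GR. Luminescence measured after 30 min room-temperature incubation with ONE-Glo.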

[10] = target: Androgen receptor (Homo sapiens) (UniProt P10275); assay: qHTS assay to identify small molecule antagonists of the androgen receptor (AR) signaling pathway using the MDA cell line (AID 743042; also: nearly all actives have a fitted effect of over 55% in size)
Method in brief: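 Antagonist mode: compounds plus R1881 agonist added to MDA-kb2 AR-luc cells, incubated 16 h at 37C. Luciferase reporter luminescence quantified, with multiplexed CellTiter-Fluor readout for cell viability.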

Structure (SMILES)	Potency [1]	Potency [2]	Potency [3]	Potency [4]	Potency [5]	Potency [6]	Potency [7]	Potency [8]	activity change ([9]; at 70.3 µM (top of the series))	Potency [10]	activity change ([9]; at 95 µM (top of the series))
NC1CCCCC1N (stereo unspecified)	inactive	inactive	inactive	inactive	inactive	inactive					
NCCNCCNCCN	inactive	inactive	inactive	inactive	inactive	inactive					
COc1ccc([C@@H]2CC(=O)c3c(O)cc(O[C@@H]4O[C@H](CO[C@@H]5O[C@@H](C)[C@H](O)[C@@H](O)[C@H]5O)[C@@H](O)[C@H](O)[C@H]4O)cc3O2)cc1OC	inactive	inactive	inactive	inactive	inactive	inactive					
CC(=O)OC(C)(C)C1CC=C(C)CC1 (stereo unspecified)	inactive	inactive	inactive	inactive and 54.5 µM (active)	inactive	inactive					
CCCOCC(C)O (stereo unspecified)	inactive	inactive	inactive	inactive	inactive	inactive	inactive	inactive	-0.141% (active) and -0.54% (inactive)	inactive	
CCCCCCCCCCCCCC(=O)O	inactive	inactive	inactive	inactive	inactive	inactive					
OC1CCCCC1	inactive	inactive	inactive	inactive	inactive	inactive					
OCc1ccc(Cl)cc1Cl	inactive	inactive	inactive	inactive	inactive	inactive					
COC(=O)OC	inactive	inactive	inactive	inactive	inactive	inactive					
O=C(O)C1=NN(c2ccc(S(=O)(=O)O)cc2)C(=O)C1	inactive	inactive	inactive	inactive	inactive	inactive					
N#CCC(=O)O	inactive	inactive	inactive	inactive	inactive	inactive					
CN1Cc2c(N)cccc2C(c2ccccc2)C1 (stereo unspecified)	inactive	inactive	inactive and 61.1 µM (active)	inactive and 54.5 µM (active)	inactive	inactive					
OCC(O)CS (stereo unspecified)	inactive	inactive	inactive	inactive	inactive	inactive	inactive	inactive	0.512% (inactive)	inactive	
C=C1C[C@]23C[C@@]1(O)CC[C@H]2[C@@]12C=C[C@H](O)[C@@](C)(C(=O)O1)[C@H]2[C@@H]3C(=O)O	inactive	inactive	inactive	inactive	inactive	inactive					
NC(=O)c1ncn([C@@H]2O[C@H](CO)[C@@H](O)[C@H]2O)n1	inactive	668 nM (active) and 5.12 µM (active)	750 nM (active) and 1.62 µM (active)	1.68 µM (active) and 4.07 µM (active)	inactive	inactive					
Nc1cccc(C(F)(F)F)c1	inactive	inactive	inactive	inactive	inactive	inactive					
O=[N+]([O-])c1cc(C(F)(F)F)ccc1Cl	inactive	inactive	inactive	inactive	inactive		inactive	inactive	-0.292% (inactive)	inactive	5.79% (inactive)
CCCN(CCC)C(=O)SCC	inactive	inactive	inactive	inactive	inactive	inactive	inactive	inactive	1.01% (inactive)	inactive	-1.98% (inactive)
CCCCC(CC)COC(=O)c1ccc(C(=O)OCC(CC)CCCC)cc1 (stereo unspecified)	inactive	inactive	inactive	inactive	inactive	inactive	inactive	inactive	2.15% (inactive) and 1.01% (inactive)	inactive	
NC(=O)NC(N)=O	inactive	inactive	inactive	inactive	inactive	inactive					
CC(C)c1ccc(C(C)C)cc1	inactive	inactive	inactive	inactive	inactive	inactive					
CC(C=O)Cc1ccc(C(C)(C)C)cc1 (stereo unspecified)	inactive	inactive	inactive	inactive	inactive	inactive	inactive	inactive	-2.03% (inactive) and -1.92% (inactive)	inactive	
O=C(O)Cc1c[nH]c2ccccc12	inactive	inactive	inactive	inactive	inactive	inactive					
CO[Si](CCCNCCN)(OC)OC	inactive	inactive	inactive	inactive	inactive	inactive	inactive	inactive	-2.52% (inactive)	inactive	0.325% (inactive)
CN1CCCC1=O	inactive	inactive	inactive	inactive	inactive	inactive					
COc1ccc(N)c(OC)c1	inactive	inactive	inactive	inactive	inactive	inactive					

Structure (SMILES)	Potency [1]	Potency [2]	Potency [3]	Potency [4]	Potency [5]	Potency [6]	Potency [7]	Potency [8]	activity change ([9]; at 70.3 µM (top of the series))	Potency [10]	activity change ([9]; at 95 µM (top of the series))
Cc1nnc(NS(=O)(=O)c2ccc(N)cc2)s1	inactive	inactive	inactive	inactive	inactive	inactive	inactive	inactive	6.45% (inactive) and 3.21% (inactive)	inactive	
O=[N+]([O-])c1ccccc1C(F)(F)F	inactive	inactive	inactive	inactive	inactive	inactive	inactive	inactive	0.939% (inactive) and 0.0136% (inactive)	inactive	
CS(=O)(=O)c1ccc(Cl)cc1	inactive	inactive	inactive	inactive	inactive	inactive					
CC(CN1c2ccccc2Sc2ccccc21)N(C)C (stereo unspecified)	inactive	21.1 µM (active) and 55 µM (active) and 54.5 µM (active)	26.6 µM (active) and 27.6 µM (active) and 24.3 µM (active)	26.6 µM (active) and 30.9 µM (active) and 54.5 µM (active)	inactive and 44.1 µM (active)						
Cc1cc(C)c(O)c(C)c1	inactive	inactive	inactive	inactive	inactive	inactive					
Cc1cccc(C)c1[N+](=O)[O-]	inactive	inactive	inactive	inactive	inactive	inactive					
Cc1ncc(CO)c(CO)c1O	inactive	inactive	inactive	inactive	inactive	inactive					
COc1c(Cl)ccc(Cl)c1C(=O)O	inactive	inactive	inactive	inactive	inactive	inactive					
Cc1ccccc1Cl	inactive	inactive	inactive	inactive	inactive	inactive	inactive	inactive	-0.0268% (inactive)	inactive	-0.806% (inactive)
CC(O)CNCC(C)O (stereo unspecified)	inactive	inactive	inactive	inactive	inactive	inactive					
COC(=O)/C=C\C(=O)OC	inactive	inactive	inactive	inactive	inactive	inactive					
COc1cc(NC(=O)CC(C)=O)c(OC)cc1Cl	inactive	inactive	inactive	inactive	inactive	inactive					
CCCCCCC(=O)O	inactive	inactive	inactive	inactive	inactive	inactive					
OCCOCCOCCOCCOCCO	inactive	inactive	inactive and 24.3 µM (active)	inactive	inactive	inactive					
CC(C)(C)NC[C@H](O)COc1nsnc1N1CCOCC1	inactive	inactive	inactive	inactive	inactive	inactive					
c1cnc2c(c1)ccc1cccnc12	inactive	3.09 µM (active) and 1.54 µM (active) and 3.86 µM (active)	1.38 µM (active) and 1.22 µM (active) and 2.43 µM (active)	1.38 µM (active) and 686 nM (active) and 1.54 µM (active)	4.9 µM (active)	49 µM (active) and 30.6 µM (active)					
CC/C=C(\C(=O)N[C@@H]1C(=O)N2C(C(=O)OCOC(=O)C(C)(C)C)=C(COC(N)=O)CS[C@H]12)c1csc(N)n1	inactive	inactive	inactive	inactive	inactive	inactive					
CC/C(C)=N/O	inactive	inactive	inactive	inactive	inactive	inactive					
CC1=CC(=O)CC(C)(C)C1	inactive	inactive	inactive	inactive	inactive	inactive					
CC(=O)OC[C@H]1O[C@@](COC(C)=O)(O[C@H]2O[C@H](COC(C)=O)[C@@H](OC(C)=O)[C@H](OC(C)=O)[C@H]2OC(C)=O)[C@@H](OC(C)=O)[C@@H]1OC(C)=O	inactive	inactive	inactive	inactive	inactive	inactive					
CC(C)(CO)CO	inactive		inactive	inactive	inactive	inactive	inactive	inactive	0.0392% (inactive) and -0.381% (inactive)	inactive	
COc1ccccc1[N+](=O)[O-]	inactive	inactive	inactive	inactive	inactive	inactive					
COc1c2ccoc2cc2oc(=O)ccc12	inactive	inactive	inactive	inactive	inactive	inactive					
C1CCCNCC1	inactive	inactive	inactive	inactive	inactive	inactive					
CC(=O)OCc1ccc2c(c1)OCO2	inactive	inactive	inactive	inactive	inactive	inactive					
